Laboratory results as given in PubChem BioAssay (EPA / NIEHS).
Activity calls are given as the source filed them. How the source made its calls: active means hit-call score of the fitted dose curve at least 0.9, where 1 is the maximum; inactive means score below 0.9.

What was measured:
[1] = ATG_GLI_CIS: Attagene CIS-FACTORIAL HepG2 Assay for human Zinc Finger Protein GLI1 (AID 2282945); details: HepG2, Attagene cis-factorial reporter mRNA, GLI element; actives raise or lower the signal
How it was run: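 HepG2 cells transiently transfected with cis-promoter multiplexed reporter units report endogenous transcription factor activity. After 24 h chemical exposure, reporter mRNA was quantified by RT-PCR, 6-FAM labelling, HpaI digestion and capillary electrophoresis, with bidirectional fitting against DMSO.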

[2] = ATG_GRE_CIS: Attagene CIS-FACTORIAL HepG2 Assay for human Glucocorticoid Response Elements (GRE) (AID 2282947); details: HepG2 GRE cis-reporter, Attagene multiplex mRNA; actives raise or lower the signal
How it was run: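 Cells (HepG2) bearing transfected cis-promoter reporter transcription units were treated with chemical for 24 hours. Reporter mRNA was measured via RT-PCR with capillary electrophoresis, and activity was fitted in both directions relative to DMSO.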

[3] = ATG_ISRE_CIS: Attagene CIS-FACTORIAL HepG2 Assay for human Interferon Regulatory Factor 1 (IRF1) binding to an Interferon-Stimulated Response Element (ISRE) (AID 2282948); details: HepG2 ISRE cis-reporter (Attagene), mRNA transcription readout; actives raise or lower the signal
How it was run: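 Multiplexed mRNA reporter readout in human liver HepG2 cells: cis-element-driven reporters transfected, compound added for 24 h, transcripts amplified, fluorescently labelled and sized by capillary electrophoresis; curve fitting bidirectional against DMSO.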

[4] = ATG_M_32_CIS: Attagene CIS-FACTORIAL HepG2 Assay for M32 Transcription Factor (Internal Marker) (AID 2282949); details: HepG2 Attagene cis-factorial M32 reporter, mRNA; actives raise or lower the signal;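 further: background control marker of the multiplexed CIS panel rather than a real target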
How it was run: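 HepG2 transfectants (cis-regulated reporter transcription units) dosed 24 h. Reporter mRNA by RT-PCR plus CE, analysed as gain or loss relative to DMSO.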

[5] = ATG_M_06_CIS: Attagene CIS-FACTORIAL HepG2 Assay for M06 Transcription Factor (Internal Marker) (AID 2282950); details: HepG2 Attagene CIS-FACTORIAL M06 internal marker reporter; actives raise or lower the signal
How it was run: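 HepG2 cells transiently transfected with cis-regulated multiple reporter transcription units were exposed to chemical for 24 h; reporter mRNA was quantified by RT-PCR, 6-FAM primer labelling, HpaI digestion and capillary electrophoresis, fitted bidirectionally against DMSO.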

[6] = target: Hypoxia-inducible factor 1-alpha (Homo sapiens) (UniProt Q16665); experiment: ATG_HIF1a_CIS: Attagene CIS-FACTORIAL HepG2 Assay for human Hypoxia Inducible Factor 1 (HIF1A) (AID 2282951); details: HepG2 Attagene cis-factorial HIF1a reporter transcription; actives raise or lower the signal
How it was run: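 Endogenous-TF cis reporter readout, human HepG2 cells, 24 h incubation; mRNA detected via RT-PCR and capillary electrophoresis fluorescence; DMSO-normalised bidirectional fitting.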

[7] = target: Hepatocyte nuclear factor 6 (Homo sapiens) (UniProt Q9UBC0); experiment: ATG_HNF6_CIS: Attagene CIS-FACTORIAL HepG2 Assay for human Hepatocyte Nuclear Factor 6 (HNF6) (AID 2282952); details: HepG2 Attagene cis-factorial HNF6 reporter transcription; actives raise or lower the signal
How it was run: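 Endogenous factor activity read in transiently transfected HepG2 via promoter-regulated reporter transcripts. RNA harvested 24 h post-dosing, reverse-transcribed, PCR-amplified, FAM-labelled, HpaI-digested and resolved by capillary electrophoresis; fitted in both directions against DMSO.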

[8] = target: Heat shock factor protein 1 (Homo sapiens) (UniProt Q00613); experiment: ATG_HSE_CIS: Attagene CIS-FACTORIAL HepG2 Assay for human Heat Shock Transcription Factor 1 (HSE) (AID 2282953); details: HepG2 HSE cis-reporter, Attagene RNA transcription; actives raise or lower the signal
How it was run: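 HepG2 cells transiently transfected with multiple reporter transcription units under cis-regulatory promoter control, measuring endogenous transcription factor activity. After 24 h chemical exposure, reporter mRNA quantified by RT-PCR, fluorescent labelling, HpaI digestion and capillary electrophoresis; bidirectional fit versus DMSO.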

[9] = ATG_MRE_CIS: Attagene CIS-FACTORIAL HepG2 Assay for human Metal Responsive Element (MRE) (AID 2282954); details: HepG2 MRE cis-reporter transcription, Attagene multiplex; actives raise or lower the signal
How it was run: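 Cells were transfected with cis-promoter reporter transcription units, then dosed for 24 h. RNA was reverse-transcribed, amplified, fluorescently labelled and resolved by capillary electrophoresis, and activity was fitted in both directions relative to DMSO.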

[10] = ATG_PBREM_CIS: Attagene CIS-FACTORIAL HepG2 Assay for human Phenobarbital-responsive Enhancer Module (PBREM) (AID 2282955); details: HepG2 PBREM cis-reporter, Attagene multiplexed transcription; actives raise or lower the signal
How it was run: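 Readout: reporter mRNA, fluorescent RT-PCR fragments separated by capillary electrophoresis. System: HepG2 transiently transfected with cis-regulated reporter units. Exposure: 24 h. Analysis: bidirectional, DMSO baseline.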

[11] = target: Paired box protein Pax-6 (Homo sapiens) (UniProt P26367); experiment: ATG_Pax6_CIS: Attagene CIS-FACTORIAL HepG2 Assay for human Paired Box 6 (PAX6) (AID 2282956); details: HepG2 CIS-FACTORIAL PAX6 reporter transcription, RNA readout; actives raise or lower the signal
How it was run: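 Fluorescent RT-PCR products separated by capillary electrophoresis report PAX6-linked promoter mRNA in HepG2 cells 24 h post-dose. Curves fitted bidirectionally, DMSO as negative control.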

[12] = ATG_PXRE_CIS: Attagene CIS-FACTORIAL HepG2 Assay for human Pregnane X Receptor Element (PXRE) (AID 2282957); details: HepG2 Attagene CIS-FACTORIAL PXRE reporter, mRNA; actives raise or lower the signal
How it was run: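 Reporter transcripts under endogenous PXR-responsive cis-regulation quantified from total RNA of transfected HepG2 cells 24 h post-dosing, via RT-PCR with fluorescent primer extension and capillary electrophoresis. Gain or loss of signal fitted against DMSO baseline.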

[13] = ATG_RORE_CIS: Attagene CIS-FACTORIAL HepG2 Assay for human RAR-related Orphan Receptor Element (RORE) (AID 2282959); details: HepG2 Attagene cis-factorial RORE reporter, mRNA; actives raise or lower the signal
How it was run: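 Measured here: transcript induction of a cis-regulated reporter in HepG2 cells transiently transfected via FuGene 6. After 24 h, RNA was processed by RT-PCR and fluorescent capillary electrophoresis; DMSO defined baseline activity.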

[14] = ATG_Sox_CIS: Attagene CIS-FACTORIAL HepG2 Assay for human SRY-box transcription factor (SOX) (AID 2282960); details: HepG2 Attagene cis-factorial SOX reporter, mRNA; actives raise or lower the signal
How it was run: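 Using transiently transfected HepG2 cells, reporter transcription driven by cis elements was assessed 24 h after dosing. Signal was fluorescence of capillary-separated RT-PCR products, with DMSO defining baseline activity.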

[15] = target: Transcription factor Sp1 (Homo sapiens) (UniProt P08047); experiment: ATG_Sp1_CIS: Attagene CIS-FACTORIAL HepG2 Assay for human Specificity Protein 1 (Sp1) (AID 2282961); details: HepG2 Sp1 cis-reporter transcription, actives raise or lower the signal
How it was run: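 After transient transfection of HepG2 cells with cis-promoter reporter units and 24 h chemical treatment, reporter transcripts were quantified by RT-PCR and capillary electrophoresis fluorescence. Gain- and loss-of-signal fitted against DMSO.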

[16] = ATG_SREBP_CIS: Attagene CIS-FACTORIAL HepG2 Assay for human Sterol Regulatory Element Binding (SREBP) (AID 2282962); details: HepG2 Attagene cis-factorial SREBP reporter, mRNA; actives raise or lower the signal
How it was run: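 Endogenous factor activity is measured in HepG2 through multiplexed reporter units under cis-element control. Following a 24 h incubation, reporter transcripts are reverse-transcribed, PCR-amplified and sized by capillary electrophoresis; activity is fitted in both directions relative to DMSO.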

[17] = target: Signal transducer and activator of transcription 3 (Homo sapiens) (UniProt P40763); experiment: ATG_STAT3_CIS: Attagene CIS-FACTORIAL HepG2 Assay for human Signal Transducer and Activator of Transcription 3 (STAT3) (AID 2282963); details: HepG2, Attagene cis-factorial STAT3 reporter transcription; actives raise or lower the signal
How it was run: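 HepG2, MRTU-transfected, 24 h dosing. RNA → RT → PCR → FAM label → HpaI → CE. Bidirectional fit vs DMSO.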

[18] = ATG_TA_CIS: Attagene CIS-FACTORIAL HepG2 Assay for human TA Basal Promoter (AID 2282964); details: HepG2 Attagene CIS-factorial TA basal promoter reporter; actives raise or lower the signal
How it was run: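 HepG2 cells transiently transfected with multiplexed cis-promoter reporter units, dosed 24 h. Reporter mRNA measured by RT-PCR, 6-FAM labelling, HpaI digestion and capillary electrophoresis; bidirectional fit versus DMSO baseline, serving as background control.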

[19] = ATG_PPRE_CIS: Attagene CIS-FACTORIAL HepG2 Assay for human Peroxisome Proliferator-activated Response Element (PPRE) (AID 2282958); details: HepG2 PPRE cis-element reporter, Attagene transcription factor profiling; actives raise or lower the signal
How it was run: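 After human HepG2 hepatoma cells were transiently transfected with cis-promoter reporter constructs, they were exposed to test chemicals for 24 hours. Reporter RNA was then reverse-transcribed, PCR-amplified, FAM-labeled, HpaI-digested and quantified by capillary electrophoresis.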

[20] = target: Bile acid receptor (Homo sapiens) (UniProt Q96RI1); experiment: ATG_IR1_CIS: Attagene CIS-FACTORIAL HepG2 Assay for human Nuclear Receptor Subfamily 1 Group H Member 4 (NR1H4), IR1 submotif (AID 2282946); details: IR1 reporter transcription, actives raise or lower the signal
How it was run: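 Readout: reporter transcript levels by RT-PCR with fluorescent capillary electrophoresis, from HepG2 cells transiently transfected with multiplexed cis-regulated reporters and dosed 24 h. Gain- or loss-of-signal fitted versus DMSO negative control.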

Sequence of Paired box protein Pax-6 (Homo sapiens) (P26367 whole entry, looked up): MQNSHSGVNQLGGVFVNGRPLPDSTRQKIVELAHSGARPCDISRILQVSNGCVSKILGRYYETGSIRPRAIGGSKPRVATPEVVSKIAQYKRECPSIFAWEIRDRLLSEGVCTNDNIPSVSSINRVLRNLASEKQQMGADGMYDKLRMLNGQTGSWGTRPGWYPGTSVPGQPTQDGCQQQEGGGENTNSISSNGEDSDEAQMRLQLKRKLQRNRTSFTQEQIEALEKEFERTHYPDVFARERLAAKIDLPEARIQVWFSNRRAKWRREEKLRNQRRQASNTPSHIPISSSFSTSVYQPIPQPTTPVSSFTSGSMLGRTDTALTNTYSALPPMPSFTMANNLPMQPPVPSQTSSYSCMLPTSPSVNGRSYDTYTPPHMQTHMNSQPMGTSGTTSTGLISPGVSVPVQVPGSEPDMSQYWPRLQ
Sequence of Hepatocyte nuclear factor 6 (Homo sapiens) (Q9UBC0 whole entry, looked up): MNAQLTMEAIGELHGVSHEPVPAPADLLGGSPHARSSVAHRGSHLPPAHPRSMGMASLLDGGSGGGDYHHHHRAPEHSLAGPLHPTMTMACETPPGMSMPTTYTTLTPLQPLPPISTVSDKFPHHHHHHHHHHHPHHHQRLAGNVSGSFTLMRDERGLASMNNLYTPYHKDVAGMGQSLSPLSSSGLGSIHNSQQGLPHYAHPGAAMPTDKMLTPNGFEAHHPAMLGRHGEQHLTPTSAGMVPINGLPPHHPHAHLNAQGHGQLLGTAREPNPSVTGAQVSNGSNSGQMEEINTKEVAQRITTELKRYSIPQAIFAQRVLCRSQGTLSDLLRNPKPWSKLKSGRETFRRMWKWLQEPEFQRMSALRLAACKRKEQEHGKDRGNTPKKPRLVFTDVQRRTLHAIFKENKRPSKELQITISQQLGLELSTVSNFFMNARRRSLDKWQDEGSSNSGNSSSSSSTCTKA
Sequence of Hypoxia-inducible factor 1-alpha (Homo sapiens) (Q16665 whole entry, looked up): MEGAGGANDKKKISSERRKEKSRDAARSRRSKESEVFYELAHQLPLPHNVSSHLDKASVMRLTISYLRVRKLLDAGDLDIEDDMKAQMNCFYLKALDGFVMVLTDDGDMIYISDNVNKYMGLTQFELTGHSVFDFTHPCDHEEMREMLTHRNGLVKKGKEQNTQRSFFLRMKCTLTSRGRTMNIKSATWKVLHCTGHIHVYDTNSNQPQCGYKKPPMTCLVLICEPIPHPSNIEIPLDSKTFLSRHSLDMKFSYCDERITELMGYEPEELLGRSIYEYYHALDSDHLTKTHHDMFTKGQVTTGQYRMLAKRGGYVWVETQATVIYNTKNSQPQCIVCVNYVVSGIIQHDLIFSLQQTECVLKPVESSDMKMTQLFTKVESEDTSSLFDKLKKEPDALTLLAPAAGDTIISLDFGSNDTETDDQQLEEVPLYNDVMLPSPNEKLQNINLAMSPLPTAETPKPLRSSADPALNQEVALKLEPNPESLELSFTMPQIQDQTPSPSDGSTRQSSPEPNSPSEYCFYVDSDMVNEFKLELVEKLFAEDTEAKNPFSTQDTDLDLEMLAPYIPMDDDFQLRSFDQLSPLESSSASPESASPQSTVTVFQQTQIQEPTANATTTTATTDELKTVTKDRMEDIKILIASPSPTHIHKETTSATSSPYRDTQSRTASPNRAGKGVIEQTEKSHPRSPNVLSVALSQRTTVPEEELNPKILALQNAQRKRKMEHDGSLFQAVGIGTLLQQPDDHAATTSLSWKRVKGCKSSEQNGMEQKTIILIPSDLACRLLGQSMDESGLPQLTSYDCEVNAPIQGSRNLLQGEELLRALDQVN
Sequence of Heat shock factor protein 1 (Homo sapiens) (Q00613 whole entry, looked up): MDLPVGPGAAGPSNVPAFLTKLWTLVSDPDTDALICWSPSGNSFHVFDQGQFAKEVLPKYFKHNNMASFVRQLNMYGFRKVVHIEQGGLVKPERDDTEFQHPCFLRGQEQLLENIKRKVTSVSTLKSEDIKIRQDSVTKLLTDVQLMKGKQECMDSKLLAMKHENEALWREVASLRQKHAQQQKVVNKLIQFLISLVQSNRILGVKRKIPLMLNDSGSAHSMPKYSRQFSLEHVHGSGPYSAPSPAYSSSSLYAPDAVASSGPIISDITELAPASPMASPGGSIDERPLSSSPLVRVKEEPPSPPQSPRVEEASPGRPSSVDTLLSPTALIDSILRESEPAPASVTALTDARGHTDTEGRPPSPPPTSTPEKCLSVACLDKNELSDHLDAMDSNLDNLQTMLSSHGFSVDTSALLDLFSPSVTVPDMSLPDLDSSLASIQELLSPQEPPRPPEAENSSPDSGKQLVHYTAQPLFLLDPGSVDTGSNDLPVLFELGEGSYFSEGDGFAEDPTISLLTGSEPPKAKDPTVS
Sequence of Signal transducer and activator of transcription 3 (Homo sapiens) (P40763 whole entry, looked up): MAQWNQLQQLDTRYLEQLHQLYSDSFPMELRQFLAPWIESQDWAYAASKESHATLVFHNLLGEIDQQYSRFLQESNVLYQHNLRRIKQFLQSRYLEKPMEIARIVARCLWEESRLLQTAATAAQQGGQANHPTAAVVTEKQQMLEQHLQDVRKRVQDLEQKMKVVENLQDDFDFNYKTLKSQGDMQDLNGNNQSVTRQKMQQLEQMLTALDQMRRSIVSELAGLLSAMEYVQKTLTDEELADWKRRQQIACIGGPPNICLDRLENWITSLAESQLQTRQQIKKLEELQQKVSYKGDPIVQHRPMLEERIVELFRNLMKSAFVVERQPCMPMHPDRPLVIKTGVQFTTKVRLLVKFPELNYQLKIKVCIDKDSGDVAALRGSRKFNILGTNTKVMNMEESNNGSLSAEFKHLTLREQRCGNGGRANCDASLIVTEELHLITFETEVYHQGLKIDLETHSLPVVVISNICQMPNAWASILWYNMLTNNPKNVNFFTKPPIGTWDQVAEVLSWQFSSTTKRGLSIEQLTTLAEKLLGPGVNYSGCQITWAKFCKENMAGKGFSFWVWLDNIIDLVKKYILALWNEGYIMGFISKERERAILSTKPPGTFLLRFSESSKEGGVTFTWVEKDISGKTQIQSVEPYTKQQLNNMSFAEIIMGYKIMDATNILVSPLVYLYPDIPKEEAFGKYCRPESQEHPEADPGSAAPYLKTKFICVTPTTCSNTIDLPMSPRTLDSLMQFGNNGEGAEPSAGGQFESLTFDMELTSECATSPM
Sequence of Transcription factor Sp1 (Homo sapiens) (P08047 whole entry, looked up): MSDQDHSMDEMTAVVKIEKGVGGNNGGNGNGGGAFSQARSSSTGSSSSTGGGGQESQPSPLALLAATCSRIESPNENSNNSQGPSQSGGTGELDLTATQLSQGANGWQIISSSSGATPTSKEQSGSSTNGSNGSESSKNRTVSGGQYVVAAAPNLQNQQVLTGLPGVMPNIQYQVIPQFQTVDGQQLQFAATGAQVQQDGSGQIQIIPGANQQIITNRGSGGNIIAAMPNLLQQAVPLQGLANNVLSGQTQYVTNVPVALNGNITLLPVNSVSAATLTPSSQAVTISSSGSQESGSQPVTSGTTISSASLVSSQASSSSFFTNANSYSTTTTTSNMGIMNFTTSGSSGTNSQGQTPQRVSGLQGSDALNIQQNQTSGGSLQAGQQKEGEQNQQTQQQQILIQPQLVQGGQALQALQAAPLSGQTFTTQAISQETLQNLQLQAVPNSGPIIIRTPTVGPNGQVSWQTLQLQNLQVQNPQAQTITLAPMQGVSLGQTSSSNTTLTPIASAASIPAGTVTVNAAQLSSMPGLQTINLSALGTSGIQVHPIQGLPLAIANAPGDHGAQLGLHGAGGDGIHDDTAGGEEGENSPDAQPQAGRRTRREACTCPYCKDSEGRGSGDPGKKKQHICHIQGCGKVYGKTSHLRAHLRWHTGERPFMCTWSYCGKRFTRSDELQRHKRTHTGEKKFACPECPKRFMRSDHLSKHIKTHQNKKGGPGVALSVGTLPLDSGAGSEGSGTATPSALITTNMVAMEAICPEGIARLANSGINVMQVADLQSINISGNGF
Sequence of Bile acid receptor (Homo sapiens) (Q96RI1 whole entry, looked up): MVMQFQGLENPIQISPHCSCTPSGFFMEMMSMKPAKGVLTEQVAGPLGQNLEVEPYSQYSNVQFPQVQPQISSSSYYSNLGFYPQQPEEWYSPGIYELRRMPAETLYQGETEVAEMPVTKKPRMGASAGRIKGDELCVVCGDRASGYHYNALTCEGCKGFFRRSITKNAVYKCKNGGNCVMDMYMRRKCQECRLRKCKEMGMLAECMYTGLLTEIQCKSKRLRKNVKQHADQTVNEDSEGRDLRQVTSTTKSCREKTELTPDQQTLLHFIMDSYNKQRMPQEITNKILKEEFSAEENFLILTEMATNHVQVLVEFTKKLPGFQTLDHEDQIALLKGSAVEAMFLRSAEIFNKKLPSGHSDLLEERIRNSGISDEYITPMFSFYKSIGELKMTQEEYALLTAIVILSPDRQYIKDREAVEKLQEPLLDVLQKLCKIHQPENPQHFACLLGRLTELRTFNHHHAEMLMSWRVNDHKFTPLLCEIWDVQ

Question: For `CCCCCCOC(=O)CC(CC(=O)OCCCCCC)(OC(=O)CCC)C(=O)OCCCCCC`, which outcome [1] is on record?
Answer: inactive

Question: And the outcome [2]?
Answer: inactive

Question: What about the outcome [3] of the same compound?
Answer: inactive

Question: What about the outcome [4] of the same compound?
Answer: inactive

Question: What about the outcome [5] of the same compound?
Answer: inactive

Question: What about the outcome [6] of the same compound?
Answer: inactive

Question: What about the outcome [7] of the same compound?
Answer: inactive

Question: And the outcome [8]?
Answer: inactive

Question: And the outcome [9]?
Answer: inactive

Question: And the outcome [10]?
Answer: inactive

Question: What about the outcome [11] of the same compound?
Answer: inactive

Question: And the AC50 [12]?
Answer: 0.922 µM (active)

Question: What about the outcome [13] of the same compound?
Answer: inactive

Question: What about the outcome [14] of the same compound?
Answer: inactive

Question: What about the outcome [15] of the same compound?
Answer: inactive

Question: And the outcome [16]?
Answer: inactive

Question: What about the outcome [17] of the same compound?
Answer: inactive

Question: What about the outcome [18] of the same compound?
Answer: inactive

Question: For `CCCc1ccccc1`, which outcome [1] is on record?
Answer: inactive

Question: And the outcome [2]?
Answer: inactive

Question: And the outcome [3]?
Answer: inactive

Question: What about the outcome [4] of the same compound?
Answer: inactive

Question: What about the outcome [5] of the same compound?
Answer: inactive

Question: And the AC50 [6]?
Answer: 60.7 µM (active)

Question: What about the outcome [8] of the same compound?
Answer: inactive

Question: What about the outcome [9] of the same compound?
Answer: inactive

Question: What about the outcome [10] of the same compound?
Answer: inactive

Question: What about the outcome [11] of the same compound?
Answer: inactive

Question: And the outcome [12]?
Answer: inactive

Question: And the outcome [19]?
Answer: inactive

Question: What about the outcome [13] of the same compound?
Answer: inactive

Question: What about the outcome [14] of the same compound?
Answer: inactive

Question: And the outcome [15]?
Answer: inactive

Question: And the outcome [16]?
Answer: inactive

Question: What about the outcome [17] of the same compound?
Answer: inactive

Question: And the outcome [18]?
Answer: inactive

Question: What does the source list for `CCCCC(CC)C(=O)OCCOCCOCCOC(=O)C(CC)CCCC` (stereo unspecified)?
Answer: outcome [1]: inactive; outcome [2]: inactive; outcome [3]: inactive; outcome [4]: inactive; outcome [5]: inactive; outcome [6]: inactive; outcome [7]: inactive; outcome [8]: inactive; outcome [9]: inactive; outcome [10]: inactive; outcome [11]: inactive; AC50 [12]: 27.5 µM (active); outcome [13]: inactive; outcome [14]: inactive; outcome [15]: inactive; outcome [16]: inactive; outcome [17]: inactive; outcome [18]: inactive

Question: For `COCc1nnc(-c2ccc[n+]([O-])c2)n1-c1c(Cl)c(Cl)cc2[nH]c(=O)c(=O)[nH]c12`, which outcome [1] is on record?
Answer: inactive

Question: And the outcome [20]?
Answer: inactive

Question: What about the outcome [3] of the same compound?
Answer: inactive

Question: And the outcome [4]?
Answer: inactive

Question: What about the outcome [5] of the same compound?
Answer: inactive

Question: What about the outcome [6] of the same compound?
Answer: inactive

Question: What about the outcome [7] of the same compound?
Answer: inactive

Question: And the outcome [8]?
Answer: inactive

Question: What about the outcome [9] of the same compound?
Answer: inactive

Question: And the outcome [11]?
Answer: inactive

Question: What about the outcome [12] of the same compound?
Answer: inactive

Question: What about the outcome [13] of the same compound?
Answer: inactive

Question: And the outcome [14]?
Answer: inactive

Question: And the outcome [15]?
Answer: inactive

Question: What about the outcome [16] of the same compound?
Answer: inactive

Question: What about the outcome [17] of the same compound?
Answer: inactive

Question: And the outcome [18]?
Answer: inactive
